About 83,000 compounds went through this panel and 20% of them were active in at least one assay; those are over-represented in the sample as a whole.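 Note: values are percent growth. 100 is the growth of untreated cells, values between 100 and 0 indicate rising inhibition; between -100 and 0 indicates cell death.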 A number with no mark means an inactive call. Activity calls are given as the source filed them.

The experiment deals with KM12 colon. In words: NCI-60 one-dose screen, 48 h (100 = growth as untreated, 0 = no growth, -100 = all killed). Conditions: 10 µM. Here is the method:
Growth inhibition of the KM12 human tumor cell line is measured as a screen for anti-cancer activity. Cells are grown in 96 well plates and exposed to the test compound for 48 hours. Compounds are tested at a single concentration, which is 10^-5 M for most compounds. The reported endpoint is percent growth (GI% or GIPRCNT), where numbers from 0 - 100% represent growth inhibition, and numbers from -100% - 0 represent cell death. For example, a value of 40 represents 60% growth inhibition. A value of 0 means no net growth occurred over the course of the experiment. A value of -40 indicates 40% of cells at the beginning of the experiment died by the end of the experiment. A value of -100 means all cells are dead at the end of the experiment.
NCI-60 Human Tumor Cell Lines Screen was performed using the standard one-dose NCI protocol, which is described in more detail at https://dtp.cancer.gov/discovery_development/nci-60/default.htm.
Compounds with GIPRCNT values below 10 were considered active. Activity score was based on GIPRCNT using the following formula: […]
Score is 0 for GIPRCNT values of 100 or above, 50 for GIPRCNT values of 0, and 100 for GIPRCNT values of -100.
For the compound `COc1ccc(C2=NNC(c3sc(Cl)nc3Cl)C2)cc1` (stereo not given), the growth was 79.5%.

As for `COc1ccc(-c2nnc(N3CCN(C(=O)CN4CCN(c5ccc(Cl)cc5)CC4)CC3)nc2-c2ccc(OC)cc2)cc1`, the growth was 50.5%.

Take `C[N+]1(CC2CO2)CCCCCC1` (stereo not given): the growth was 93.9%. As to `O=C(COc1ccc(-c2nc3ccccc3[nH]2)cc1)N=Nc1c(O)[nH]c2ccccc12`, the growth was 58.2%.

Regarding `COc1ccc(NC(=O)c2sc3nc4c(cc3c2N)C(O)CCC4)cc1` (stereo not given), the growth was 98%. To `Cn1c([N+](=O)[O-])cnc1C=C1C(=O)c2ccccc2C1=O` belongs 68.3%; to `O=C1c2cc(Cl)ccc2-c2c(O)cc(Cl)cc21`, 61%; to `CCCCC(CC#N)(CCC)CCC`, 107%.

Turning to `CCCCCCCCCCN=C(c1ccc(N(C)C)cc1)c1ccc(N(C)C)cc1`, the growth is 27.8%. For the compound `C/C(=N/NC(=O)c1sc(=S)n(C)c1N)c1cc2cc(Cl)ccc2o1`, the growth was 88.2%. Turning to `CCN(CCCNC(=O)Cc1cc(=O)oc2cc(N(C)C)ccc12)CCNc1ccnc2cc(Cl)ccc12`, the growth was 92.7%. To `O=C(Nc1ccc(Oc2ccc(Nc3nc4ccccc4s3)cc2)cc1)Nc1ccc(Cl)c(Cl)c1` belongs 20.7%; to `Cc1cc(C(C)(C)CC(C)(C)C)ccc1OCCOCC[N+](C)(C)Cc1ccccc1`, -92.5% (active). `S=C(Cc1ccc(-c2ccccc2)cc1)N1CCOCC1`: the growth was 99.3%. Regarding `CCCCCC(CCC)COC(=O)c1ccc(OC)cc1` (stereo not given), the growth was 109%. Consider `COc1ccc(-c2csc(-c3cc(Cl)cc(Cl)c3Cl)n2)cc1`, for which the growth was 86.9%. To `Cn1c([N+](=O)[O-])cnc1/C=C1\Oc2ccc(Br)cc2C1=O` belongs -45.8% (active); to `CN1/C(=C\C(I)C(I)C2=[N+](C)c3ccccc3C2(C)C)C(C)(C)c2ccccc21` (stereo not given), 13.2%; to `Nc1c(C(=O)NC2CCCCC2)sc2nc3c(cc12)C(=O)CCC3`, 91.8%. As for `COc1cc(-c2nc3ccccc3[nH]2)ccc1OCc1nnc(-c2ccc(Br)cc2)o1`, the growth was 69.2%.

Turning to `CCC1(C)OC(=O)NC1=O` (stereo not given), the growth is 107%. To `Cc1nc(N)sc1Sc1nc2ccc(Cl)cc2c(=O)n1-c1ccc(Oc2ccccc2)cc1` belongs 79.8%; to `Brc1ccc(-c2cn3ccnc3c(-c3ccc(Br)cc3)n2)cc1`, 34.6%; to `N#C/C(=C\N1C(=O)/C(=C/c2cccc([N+](=O)[O-])c2)SC1=S)c1nc2ccccc2s1`, 81.3%. On to `O=C(NCCCl)c1cc(Cl)cc(Cl)c1`, for which the growth is 107%. To `CCN(CC)CC(O)Cc1ccc(OC)cc1` (stereo not given) belongs 116%; to `COc1cc(/C=C2\C(=O)Nc3cc(C)c(O)cc32)cc(OC)c1OC`, 21.9%. As to `COc1cc(C2C=C(c3ccc(Cl)cc3)N=C3SC(C)=CN32)cc(OC)c1OC` (stereo not given), the growth is 94.1%. For `COc1ccc(Nc2nc(NCc3ccccc3)c3ccccc3n2)cc1`, the growth is 80.7%. In the case of `Cc1ccc(-n2nnc3c(sc4ccccc43)c2=O)cc1`, the growth is 25.3%. In the case of `NS(=O)(=O)c1ccc(N2N=C(c3ccc(-c4ccccc4)cc3)CC2c2ccc(Cl)cc2)cc1` (stereo not given), the growth was 68.6%.

For `C=CCOc1ccc2c(c1)CC=C1[C@@H]2CC[C@]2(C)C(=O)/C(=N/O)C[C@@H]12`, the growth is 57.9%. Turning to `O=C(CCCC(=O)N/N=C/c1cc(Cl)ccc1O)N/N=C\c1cc(Cl)ccc1O`, the growth is 27.8%. To `Nc1cc2c(cc1Cl)-c1ccc(Cl)cc1C2=O` belongs 96.4%; to `CS(=O)(=O)Nc1ccc([N+](=O)[O-])cc1Oc1ccccc1`, 94.5%. With `COc1ccc(Cn2cc3c(c2-c2cc(OC)c(OC)c(OC)c2)CCc2cnoc2-3)cc1[N+](=O)[O-]`, the growth is 24.7%. To `NC(N)=NS(=O)(=O)c1ccc(Nc2ccc3nnc(-c4ccncc4)n3n2)cc1` belongs 100%. Take `COc1cc(-c2cc(-c3cc(OC)c(OC)c(OC)c3)nc3nc(N)[nH]c(=O)c23)ccc1Oc1ccnc2cc(Cl)ccc12`: the growth is 13.5%. With `COc1ccc(-c2[nH]ncc2/C=C/c2cc(C(F)(F)F)[nH]c(=O)n2)cc1`, the growth was 103%. As for `CN(C)Cc1cccs1`, the growth was 101%.

(Values after PubChem BioAssay (NCI).)
